Laboratory results reported in PubChem BioAssay (NCI).
The panel holds about 79,000 compounds, 15% with a hit somewhere; the sample as a whole holds those more often. Activity calls are given as the source filed them. Rule as the data show it: active = growth inhibition above about 70%; inactive = the rest.

Assays:
[1] = NCI Yeast Anticancer Drug Screen. Data for the rad52 strain (AID 147);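 also: 0% = growth of vehicle-treated control cultures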; conditions: S. cerevisiae rad52 mutant growth inhibition, hits give high values
Method in brief: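 Read-out: growth inhibition versus vehicle-treated controls. Cells were a DNA repair-deficient yeast strain treated with compounds.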

[2] = NCI Yeast Anticancer Drug Screen. Data for the wt1 strain (AID 149);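 also: 0% = growth of vehicle-treated wt1 cultures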; conditions: S. cerevisiae wt1 strain (SPY 50644) growth inhibition, hits give high values
Method in brief: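 wt1 yeast, compound-treated; % growth inhibition vs vehicle control.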

[3] = NCI Yeast Anticancer Drug Screen. Data for the rad50EPP+ strain (AID 151);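 also: 0% = growth of vehicle-treated control cultures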; conditions: S. cerevisiae rad50 mutant strain, hits give high values
Method in brief: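 Growth inhibition read against vehicle controls in rad50EPP+ yeast, a strain altered in DNA damage repair, after compound exposure.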

[4] = NCI Yeast Anticancer Drug Screen. Data for the mgt1 strain (AID 153); conditions: S. cerevisiae mgt1 mutant growth inhibition, hits give high values
Method in brief: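 mgt1 yeast grown with test compound; read-out is growth inhibition versus vehicle-treated cultures.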

[5] = NCI Yeast Anticancer Drug Screen. Data for the rad50 strain (AID 155);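 also: 0% = growth of vehicle-only cultures of the same strain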; conditions: S. cerevisiae rad50 strain growth inhibition, hits give high values
Method in brief: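 Genetically altered yeast (DNA repair pathway); compound treatment; growth inhibition vs vehicle ctrl.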

[6] = NCI Yeast Anticancer Drug Screen. Data for the mec2-1 strain (AID 157); conditions: S. cerevisiae mec2-1 strain, hits give high values
Method in brief: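 Yeast mec2-1 mutant treated with compound. Readout: growth inhibition vs vehicle controls.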

[7] = NCI Yeast Anticancer Drug Screen. Data for the rad14 strain (AID 159);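 also: 0% = growth of vehicle-treated control cultures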; conditions: S. cerevisiae rad14 strain growth inhibition, hits give high values
Method in brief: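 Test compounds were applied to a repair-deficient yeast strain. Its growth was then compared with that of cultures given vehicle alone, and inhibition was expressed relative to those controls.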

[8] = NCI Yeast Anticancer Drug Screen. Data for the sgs1 mgt1 strain (AID 161);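 also: 0% = growth of cultures given vehicle only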; conditions: S. cerevisiae sgs1 mgt1 strain, hits give high values
Method in brief: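 Genetically altered yeast, compound exposure, growth inhibition relative to vehicle.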

[9] = NCI Yeast Anticancer Drug Screen. Data for the CLN2oe strain (AID 163);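 also: 0% = growth of vehicle-only control cultures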; conditions: S. cerevisiae CLN2oe strain, hits give high values
Method in brief: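 Read-out: yeast growth inhibition, expressed relative to vehicle-only controls. The strain bears an engineered cell-cycle alteration.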

[10] = NCI Yeast Anticancer Drug Screen. Data for the bub3 strain (AID 167); conditions: S. cerevisiae bub3 mutant strain, hits give high values
Method in brief: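 Yeast carrying a defined mutation is treated with each compound, and growth is compared with that of vehicle-exposed cells to give inhibition.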

[11] = NCI Yeast Anticancer Drug Screen. Data for the wt2 strain (AID 169);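 also: 0% = growth of vehicle-treated yeast cultures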; conditions: S. cerevisiae wt2 strain growth inhibition, hits give high values
Method in brief: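 Read-out: growth inhibition versus vehicle-treated control cultures after compound exposure of the yeast strain.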

[12] = NCI Yeast Anticancer Drug Screen. Data for the mlh1 strain (AID 171);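 also: 0% = growth of vehicle-treated control cultures of the same strain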; conditions: S. cerevisiae mlh1 strain growth inhibition, hits give high values
Method in brief: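 Read-out: growth inhibition versus vehicle controls. Strain: engineered yeast with a defined DNA repair or cell cycle defect, compound-treated.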

[13] = NCI Yeast Anticancer Drug Screen. Data for the sgs1 strain (AID 173);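 also: 0% = growth of vehicle-only control cultures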; conditions: S. cerevisiae sgs1 mutant, hits give high values
Method in brief: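 Read-out: yeast growth inhibition relative to vehicle controls, following compound exposure of a strain with a defined DNA repair/cell cycle alteration.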

[14] = NCI Yeast Anticancer Drug Screen. Data for the mlh1 rad18 strain (AID 175); conditions: S. cerevisiae mlh1 rad18 strain growth inhibition, hits give high values
Method in brief: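 Yeast w/ defined DNA-repair lesions; compound exposure; growth vs vehicle controls → % inhibition.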

[15] = NCI Yeast Anticancer Drug Screen. Data for the rad18 strain (AID 177); conditions: S. cerevisiae rad18 mutant growth inhibition, hits give high values
Method in brief: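 Readout: growth inhibition vs vehicle controls. Cells: genetically altered yeast strain, DNA repair defect.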

[16] = at 5.0 µM (retest, dose inferred, filed as 0.5)
[17] = at 50.0 µM (retest, dose inferred, filed as 5.0)

Measured: growth inhibition

CC(C)OP(=O)(OC(C)C)C(=NCCO)NNc1ccc([N+](=O)[O-])cc1
inactive: [1]; at 1.2 µM 8% | [1]; at 3.7 µM 3% | [1]; at 11.0 µM 14% | [1]; at 33.0 µM 31% | [2]; at 1.2 µM -6% | [2]; at 3.7 µM 1% | [2]; at 11.0 µM 6% | [2]; at 33.0 µM 7% | [2]; at 100.0 µM 29% | [3]; at 1.2 µM -2% | [3]; at 3.7 µM 34% | [3]; at 11.0 µM 69% | [4]; at 1.2 µM -34% | [4]; at 3.7 µM -34% | [4]; at 11.0 µM -32% | [4]; at 33.0 µM 0% | [5]; at 1.2 µM -5% | [5]; at 3.7 µM -3% | [5]; [16] 8% | [5]; at 11.0 µM 24% | [5]; at 33.0 µM 59% | [5]; [17] 64% | [6]; at 1.2 µM -23% | [6]; at 3.7 µM -16% | [6]; [16] -2% | [6]; at 11.0 µM -19% | [6]; at 33.0 µM 20% | [6]; [17] 33% | [6]; at 50.0 µM 28.1% | [6]; at 100.0 µM 40% | [7]; at 1.2 µM -10% | [7]; at 3.7 µM 3% | [7]; at 11.0 µM 4% | [7]; at 33.0 µM 3% | [7]; at 100.0 µM 42% | [8]; [16] 1% | [8]; [17] 23% | [9]; at 1.2 µM -17% | [9]; at 3.7 µM 3% | [9]; at 11.0 µM 4% | [9]; at 33.0 µM 44% | [10]; at 1.2 µM -15% | [10]; at 3.7 µM 22% | [10]; [16] 22% | [10]; at 11.0 µM 49% | [10]; [17] 62% | [10]; at 50.0 µM 56.7% | [11]; at 1.2 µM 1% | [11]; at 3.7 µM -3% | [11]; at 11.0 µM 8% | [11]; at 33.0 µM 26% | [11]; at 100.0 µM 50% | [12]; at 1.2 µM -18% | [12]; at 3.7 µM -22% | [12]; at 11.0 µM 3% | [12]; at 33.0 µM 46% | [13]; at 1.2 µM 24% | [13]; at 3.7 µM 39% | [14]; [16] 48% | [15]; at 1.2 µM 20% | [15]; at 3.7 µM 0% | [15]; at 11.0 µM 13% | [15]; at 33.0 µM 54%
active: [1]; at 100.0 µM 79% | [3]; at 33.0 µM 93% | [3]; at 100.0 µM 94% | [4]; at 100.0 µM 74% | [5]; at 50.0 µM 86% | [5]; at 100.0 µM 91% | [8]; at 50.0 µM 85% | [9]; at 100.0 µM 90% | [10]; at 33.0 µM 94% | [10]; at 100.0 µM 95% | [12]; at 100.0 µM 87% | [13]; at 11.0 µM 71% | [13]; at 33.0 µM 95% | [13]; at 100.0 µM 95% | [14]; [17] 96% | [14]; at 50.0 µM 72.9% | [15]; at 100.0 µM 91%
